From PubChem BioAssay
For some of these results: Measured potencies and affinities stand elsewhere. Active and inactive are the calls of the source.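 How the source made its calls, unless noted: active means fluorescence ratio normalized to control raised more than 50% in primary screen plus both repeat runs; inactive means the rest.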

What was measured:
[1] = tested on: TRPC4 beta (transient receptor potential cation channel C4), mouse; experiment: TRPC4 cation channel opening, retest – cell-based, Fluo4 calcium, HEK293 TRPC4beta/mu-opioid, duplicates, 10 µM, confirmation (AID 2426); conditions: Fluo4 calcium fluorescence, at 10 µM; active compounds read high
[2] = tested on: transient receptor potential cation channel C4 beta (TRPC4), mouse; experiment: TRPC4 cation channel opening, second retest – cell-based, second round, Fluo4, HEK293 TRPC4beta/mu-opioid, 1 µM, confirmation (AID 2461;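 active means primary screen active and over 50% activation in each of two duplicate runs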); conditions: Fluo4 calcium fluorescence, at 1 µM; active compounds read high
[3] = tested on: TRPC4 (transient receptor potential cation channel C4 beta), mouse; experiment: potentiation of DAMGO EC20 TRPC4 response – cell-based, second round, Fluo-4, HEK293 TRPC4beta/mu-opioid, 1 µM, confirmation (AID 2554;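 active means primary screen hit whose fluorescence ratio, in both repeats, exceeds the weak agonist control mean by 3 SD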); conditions: DAMGO EC20, Fluo-4 calcium flux, at 1 µM; active compounds read high
[4] = tested on: TRPC4 beta (transient receptor potential cation channel C4), mouse; experiment: potentiation of DAMGO EC20 TRPC4 response – cell-based, Fluo-4, HEK293 TRPC4beta/mu-opioid, confirmation (AID 2555;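 active means primary screen hit whose calcium fluorescence ratio, in both repeats, exceeds the weak agonist control mean by 3 SD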); conditions: DAMGO EC20, Fluo-4 calcium flux, at 10 µM; active compounds read high
[5] = target: Short transient receptor potential channel 4 (Mus musculus) (UniProt Q9QUQ5); experiment: blockers of DAMGO-evoked TRPC4 calcium flux – cell-based, Fluo4, HEK293 TRPC4beta/mu-opioid, confirmation (AID 2636;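 active means calcium signal cut by more than 3 SD below the full-agonist control yet still positive, in both repeats and the earlier primary screen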); conditions: at 10 µM; active compounds read high
[6] = target: Short transient receptor potential channel 4 (Mus musculus) (UniProt Q9QUQ5); experiment: blockers of DAMGO-evoked TRPC4 calcium flux – cell-based, second round, Fluo4, HEK293 TRPC4beta/mu-opioid, 1 µM, confirmation (AID 2637;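 active means calcium signal ratio cut to more than 3 SD under the fully stimulated control mean yet still positive, in both repeats and the primary screen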;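 on inhibition: percent of integrated ratio relative to wells lacking test compound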); conditions: at 1 µM; active compounds read high
[7] = target: Short transient receptor potential channel 4 (Mus musculus) (UniProt Q9QUQ5); experiment: calcium entry via TRPC4 opening agents – cell-based, HEK293 TRPC4/mu-opioid, Fluo-4 calcium, dose response (AID 434937;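 active means primary screen activator hit with a dose response curve and TRPC4 channel activation at any tested dose; inactive means no activation, no dose response, or not a primary hit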)
[8] = target: Short transient receptor potential channel 4 (Mus musculus) (UniProt Q9QUQ5); experiment: potentiation of DAMGO-evoked TRPC4 calcium signal – cell-based, HEK293 TRPC4/mu-opioid, Fluo-4 calcium, EC20 DAMGO, dose response (AID 434941;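 active means earlier screen potentiator hit that boosts the TRPC4 ion channel at some dose, with a dose response; inactive means no potentiation, no dose response, or not a prior hit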;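 further: calcium entry triggered by an EC20 dose of DAMGO at the co-expressed mu-opioid receptor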)
[9] = target: Short transient receptor potential channel 6 (Mus musculus) (UniProt Q61143); experiment: TRPC6 blockade by TRPC4 inhibitor hits – cell-based, HEK293, membrane potential dye, duplicate, selectivity assay for TRPC4 inhibitor project, confirmation (AID 434948;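 active means active in primary screen and both duplicates, each dropping signal beyond three positive-control SD with fluorescence still positive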); conditions: HEK293 TRPC6, membrane potential dye fluorescence, at 10 µM, stimulated with maximal-effect acetylcholine; active compounds read high
[10] = target: Short transient receptor potential channel 6 (Mus musculus) (UniProt Q61143); experiment: TRPC6 opening by TRPC4 activator hits – cell-based, HEK293, membrane potential dye, duplicate, selectivity assay for TRPC4 activator project, confirmation (AID 434950;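 active means membrane potential signal rise above negative control mean plus 3 SD in both duplicates, also active in the earlier TRPC4 screen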); conditions: HEK293 TRPC6, membrane potential fluorescence, at 10 µM; activation: active compounds read high; outcome: activation
[11] = target: Short transient receptor potential channel 6 (Mus musculus) (UniProt Q61143); experiment: positive modulators of mouse TRPC6 channel – HEK293 cells, membrane potential dye, duplicate, selectivity assay for TRPC4 potentiator project, confirmation (AID 434952;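 active means compound raising the membrane signal above positive-control mean plus 3 SD in both repeats, and a primary screen hit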); conditions: HEK293 TRPC6, membrane potential dye fluorescence, at 10 µM, maximal acetylcholine added after compound; active compounds read high
[12] = target: Short transient receptor potential channel 4 (Mus musculus) (UniProt Q9QUQ5); experiment: calcium flux activators in TRPC4/5HT1a cells, counter-screen for TRPC4 activator project, cell-based, second counter screen, HEK293 TRPC4/5HT1a, Fluo-4 (AID 434977;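 active means calcium signal rise above buffer-control mean plus 5 SD in both duplicates, and also a hit in the primary screen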); conditions: Fluo-4 calcium flux, at 10 µM; active compounds read high
[13] = serotonin-gated TRPC4 signal block – cell-based, second counter screen, HEK293 TRPC4/5HT1a, Fluo-4, counter-screen for TRPC4 inhibitor project, confirmation (AID 434978;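 active means primary screen active whose calcium signal fell more than 3 SD beyond the full-serotonin control mean in both duplicate plates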;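 on outcome: serotonin given first at submaximal then at maximal dose after compound preincubation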); conditions: Fluo-4 calcium flux, at 10 µM, serotonin added to trigger calcium flux; active compounds read high
[14] = tested on: TRPC4 (mouse), co-expressed with 5HT1a in HEK293; experiment: enhancement of serotonin-evoked TRPC4 response – cell-based, second counter screen, HEK293 TRPC4/5HT1a, Fluo-4, counter-screen for TRPC4 potentiator project, confirmation (AID 434979;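 active means signal rise over 3 SD above mean of control wells given weak agonist, in both repeats and first screen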); conditions: Fluo-4 calcium flux, at 10 µM, serotonin added at its EC20 dose; active compounds read high
[15] = nonspecific calcium rise without TRPC4 – cell-based, HEK293 mu-opioid receptor line, counter-screen for TRPC4 activator project, confirmation (AID 449723;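 active means hit in primary screen, with calcium signal over 5 SD above buffer well mean in both duplicates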;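 further: counter screen cells carry the mu-opioid receptor alone and lack TRPC4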); conditions: HEK293 mu-opioid cells, Fluo-4 calcium fluorescence, at 10 µM; active compounds read high
[16] = nonspecific potentiation of DAMGO calcium response – cell-based, HEK293 mu-opioid receptor line, counter-screen for TRPC4 allosteric potentiator project, confirmation (AID 449724;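 active means calcium signal rise more than 3 SD above the low-dose agonist control mean, in both duplicate plates and the primary screen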); conditions: HEK293 mu-opioid receptor cells, Fluo-4 calcium flux, at 10 µM, compound added before EC20 DAMGO stimulus; active compounds read high

Measured: inhibition

Sequence of Short transient receptor potential channel 6 (Mus musculus) (Q61143 whole entry, looked up): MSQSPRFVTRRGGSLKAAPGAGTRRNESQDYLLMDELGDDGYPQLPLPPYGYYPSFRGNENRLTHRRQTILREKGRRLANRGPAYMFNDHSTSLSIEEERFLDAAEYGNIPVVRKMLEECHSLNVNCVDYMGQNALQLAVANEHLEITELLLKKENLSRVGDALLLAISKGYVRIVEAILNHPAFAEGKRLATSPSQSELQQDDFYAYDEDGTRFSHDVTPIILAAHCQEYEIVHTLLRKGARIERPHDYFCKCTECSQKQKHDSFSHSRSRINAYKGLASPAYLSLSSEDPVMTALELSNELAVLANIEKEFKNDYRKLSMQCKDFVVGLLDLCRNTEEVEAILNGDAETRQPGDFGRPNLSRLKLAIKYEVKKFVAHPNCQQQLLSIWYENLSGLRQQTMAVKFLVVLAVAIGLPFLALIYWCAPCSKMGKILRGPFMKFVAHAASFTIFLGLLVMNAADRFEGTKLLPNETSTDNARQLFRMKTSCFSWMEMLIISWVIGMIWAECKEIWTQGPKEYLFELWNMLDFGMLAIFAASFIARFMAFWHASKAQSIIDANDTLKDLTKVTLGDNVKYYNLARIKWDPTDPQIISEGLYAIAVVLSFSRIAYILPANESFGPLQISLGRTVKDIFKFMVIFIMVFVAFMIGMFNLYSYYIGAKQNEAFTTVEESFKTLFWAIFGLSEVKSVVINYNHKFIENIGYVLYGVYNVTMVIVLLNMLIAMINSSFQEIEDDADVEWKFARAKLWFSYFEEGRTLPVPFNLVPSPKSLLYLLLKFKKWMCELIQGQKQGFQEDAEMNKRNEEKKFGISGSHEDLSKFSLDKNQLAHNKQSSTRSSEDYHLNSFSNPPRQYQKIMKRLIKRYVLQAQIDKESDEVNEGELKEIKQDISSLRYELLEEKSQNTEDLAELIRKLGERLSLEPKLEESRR
Sequence of Short transient receptor potential channel 4 (Mus musculus) (Q9QUQ5 whole entry, looked up): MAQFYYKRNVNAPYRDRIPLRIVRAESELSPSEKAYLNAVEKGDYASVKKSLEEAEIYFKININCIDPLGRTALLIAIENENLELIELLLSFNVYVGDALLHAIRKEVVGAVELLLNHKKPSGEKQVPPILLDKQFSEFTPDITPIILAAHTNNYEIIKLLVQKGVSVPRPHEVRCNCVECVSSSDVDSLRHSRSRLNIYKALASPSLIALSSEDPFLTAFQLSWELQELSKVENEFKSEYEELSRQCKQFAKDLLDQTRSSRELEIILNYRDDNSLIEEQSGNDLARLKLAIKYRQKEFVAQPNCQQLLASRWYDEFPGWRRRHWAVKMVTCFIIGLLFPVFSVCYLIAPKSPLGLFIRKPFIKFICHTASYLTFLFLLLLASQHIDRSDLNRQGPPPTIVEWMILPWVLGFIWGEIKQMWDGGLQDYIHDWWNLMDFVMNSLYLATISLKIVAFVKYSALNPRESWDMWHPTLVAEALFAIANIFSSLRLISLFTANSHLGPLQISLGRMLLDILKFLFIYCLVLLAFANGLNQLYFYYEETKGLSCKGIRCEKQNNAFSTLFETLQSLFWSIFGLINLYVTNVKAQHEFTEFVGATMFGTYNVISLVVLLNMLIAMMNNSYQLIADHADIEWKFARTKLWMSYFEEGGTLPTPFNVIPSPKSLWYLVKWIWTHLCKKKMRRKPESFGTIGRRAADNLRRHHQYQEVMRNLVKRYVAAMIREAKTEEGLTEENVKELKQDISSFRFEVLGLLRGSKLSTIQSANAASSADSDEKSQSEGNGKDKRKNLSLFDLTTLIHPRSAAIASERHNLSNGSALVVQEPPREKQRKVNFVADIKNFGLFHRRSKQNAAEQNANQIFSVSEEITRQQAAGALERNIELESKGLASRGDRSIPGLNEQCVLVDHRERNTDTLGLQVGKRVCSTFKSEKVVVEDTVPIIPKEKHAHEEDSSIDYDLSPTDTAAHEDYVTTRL

CCC1C=C(c2ccccc2)C=CN=C1N(CC)CC (stereo unspecified)
active: [5] 93% | [13] 26.5%
inactive: all other assays above

O=C1/C(=C/c2ccccc2Cl)SC(=S)N1CCCC(=O)N(CCO)c1ccccc1
active: [5] 83% | [6] 50% | [13] 24.9%
inactive: all other assays above

Cc1ccc2cc(CN(CCCN3CCOCC3)C(c3nnnn3Cc3ccco3)C(C)C)c(=O)[nH]c2c1C (stereo unspecified)
active: [5] 98% | [6] 72%
inactive: all other assays above

Cc1cccc(-n2ccnc2CN2CCC(CO)(Cc3ccccc3)CC2)c1
active: [5] 70%
inactive: all other assays above

COc1ccc(C(c2nnnn2C2CCCC2)N2CCN(c3ccccc3)CC2)cc1 (stereo unspecified)
active: [5] 52%
inactive: all other assays above

Clc1ccc2c(c1)-c1nnc(Br)n1-c1ccccc1S2
active: [5] 83%
inactive: all other assays above

C=CCSc1nnc2n(-c3ccccc3OC)c(=O)c3c4c(sc3n12)CCC4
active: [5] 58% | [13] 29.1%
inactive: all other assays above

COCCn1c(SCc2cc(C(C)=O)ccc2OC)nc2cc(Cl)ccc2c1=O
active: [5] 78%
inactive: all other assays above

CC1(C)CC2CC(C)(CN2CC(O)COc2ccccc2)C1 (stereo unspecified)
active: [5] 86%
inactive: all other assays above

C=CCOc1ccc(Br)cc1CNC(C)(C)CO
active: [5] 94% | [6] 39% | [13] 24.1%
inactive: all other assays above

CN1CCN(c2nc(-c3cccnc3)nc3scc(-c4ccccc4)c23)CC1
inactive: all assays above

CCOC(=O)C1(CCOC)CCN(C(C)CCc2ccc(OC)cc2)CC1 (stereo unspecified)
active: [5] 75%
inactive: all other assays above

CCOC(=O)c1c(-c2cccc(C)c2)csc1NC(=O)C1CC=CCC1C(=O)O (stereo unspecified)
active: [5] 89% | [13] 46.1%
inactive: all other assays above

Cc1cc(Nc2ccc(C)c(C)c2)c2ccccc2n1
active: [5] 99% | [6] 42% | [9] 35.5% | [13] 30.8%
inactive: all other assays above

O=C(Nc1ccccc1Oc1cccnc1)C1CCCN(Cc2cccc(Cl)c2)C1 (stereo unspecified)
active: [5] 89% | [13] 33.5%
inactive: all other assays above

COc1ccc2nc(C)cc(NCc3ccc(F)cc3)c2c1
active: [5] 84% | [9] 56%
inactive: all other assays above
